From PubChem BioAssay AID881 (National Center for Advancing Translational Sciences (NCATS), 2007)
Out of some 110,000 compounds screened, about 610 (0.55%) were called active. Not shown: some 3% with an inconclusive outcome. Calls follow the shape of the dose curve; as a rule, active = well fitted inhibition curve with a large enough effect; inconclusive = small, poorly fitted or top-dose-only effect; inactive = no such curve, though single readings can be large or run the other way. The list comes from a sample in which actives are over-represented; it also holds similar structures and randomly drawn compounds.

Each molecule was assayed against Polyunsaturated fatty acid lipoxygenase ALOX15B (Homo sapiens) (UniProt O15296) (assay: qHTS Assay for Inhibitors of 15-hLO-2 (15-human lipoxygenase 2)). Conditions: purified 15hLO-2, xylenol orange hydroperoxide absorbance; series mostly up to 57.1 µM; activity change, negative = inhibition: at the top concentration.
Chain of Polyunsaturated fatty acid lipoxygenase ALOX15B (Homo sapiens) (O15296 whole entry, looked up): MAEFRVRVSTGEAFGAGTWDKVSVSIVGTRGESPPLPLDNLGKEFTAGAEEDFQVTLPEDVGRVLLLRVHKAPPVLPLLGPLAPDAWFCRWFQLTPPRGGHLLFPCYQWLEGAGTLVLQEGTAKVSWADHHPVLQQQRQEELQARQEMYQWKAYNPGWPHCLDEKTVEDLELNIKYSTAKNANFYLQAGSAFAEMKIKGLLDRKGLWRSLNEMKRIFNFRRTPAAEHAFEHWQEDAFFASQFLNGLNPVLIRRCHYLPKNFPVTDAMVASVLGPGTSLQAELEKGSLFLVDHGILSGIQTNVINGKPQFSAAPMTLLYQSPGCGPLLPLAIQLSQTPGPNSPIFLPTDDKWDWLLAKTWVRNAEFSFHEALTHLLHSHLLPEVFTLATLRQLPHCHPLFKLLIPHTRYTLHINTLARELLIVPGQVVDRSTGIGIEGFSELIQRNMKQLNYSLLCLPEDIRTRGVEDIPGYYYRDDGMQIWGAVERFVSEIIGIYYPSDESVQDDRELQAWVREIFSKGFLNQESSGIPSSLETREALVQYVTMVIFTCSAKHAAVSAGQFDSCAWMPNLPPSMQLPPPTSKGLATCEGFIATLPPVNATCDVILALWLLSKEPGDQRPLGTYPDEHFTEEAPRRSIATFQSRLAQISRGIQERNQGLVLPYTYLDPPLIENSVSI
Procedure, shortened: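 Screening format was qHTS against 50 nM purified 15hLO-2 in Hepes pH 7.5 with detergent. Activity follows hydroperoxide formation from 45 uM arachidonic acid, measured as 573:405 nm absorbance ratio of the ferric-xylenol orange complex.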
% is scaled to controls: 0 for no effect and ±100 for the full control effect; potency is read from the fitted curve at half-maximal effect.
Also: nearly all actives have a fitted effect of over 60% in size.

Structure (SMILES)	activity change, negative = inhibition	Potency
O=c1c2ccccc2nc2n1C(CSCc1ccccc1)CS2 (stereo not drawn)	-0.0852% (inactive)	
CC(C)CCNC(=O)CC1C(=O)N(Cc2ccccc2)C(C)c2nc3ccccc3n21 (stereo not drawn)	12.6% (inactive)	
COc1ccc(Nc2nc(=O)[nH]nc2C)cc1	-3.1% (inactive)	
O=C(c1cccc(N2CCCC2=O)c1)N1CCOCC1	-6.64% (inactive)	
COc1ccc(SCc2noc(C(=O)NCC3CCCO3)c2C(=O)O)cc1 (stereo not drawn)	-4.14% (inactive)	
Cc1cc2oc(=O)cc(-c3ccccc3)c2c(C)c1/C=C/c1ccc(F)cc1	-8.43% [at 0.0915 µM] (inactive)	
Cc1nnc(NC(=O)CSc2nc(C3CCCCC3)nc3ccccc23)s1	4.22% (inactive)	
CCc1c(C)[nH]c(=S)c(C#N)c1C		31.6 µM (active)
NS(=O)(=O)c1ccc(CCNC(=O)Nc2ccc(Cl)cc2)cc1	-0.0198% (inactive)	
COc1ccc(C(=O)NNC(=O)c2cnccn2)cc1[N+](=O)[O-]	-1.79% (inactive)	
CC(C)CCSc1ncnc2c1oc1nc3c(cc12)COC(C)(C)C3	13.4% (inactive)	
Cc1ccc(F)c(NC(=O)CCc2ccccc2)c1	2.82% (inactive)	
O=S1(=O)CCN(Cc2ccccc2Cl)CC1	-0.814% (inactive)	
COc1cc(OC)c2c(-c3cccc(-c4cccc(N)c4)c3)cc(=O)oc2c1	3.54% [at 0.0915 µM] (inactive)	
Cc1ccc(/C=N/NC(=O)c2sccc2OCc2ccc(F)cc2)cc1	6.49% (inactive)	
Cc1ccc(NC(=S)Nc2ncccc2C)c(C)c1		7.94 µM (active)
CCOC(=O)N1CCC(Nc2c(NCCCN3CCN(CC)CC3)c(=O)c2=O)CC1	2.51% (inactive)	
COC(=O)CSc1nnc(-c2cccnc2)o1	3.28% (inactive)	
C=CCNC(=S)N/N=C/c1ccc(OCc2ccccc2)cc1	-12.6% (inactive)	
CCCSc1nsc(N)n1	-13% (inactive)	
Cc1ccc(-c2csc(NC(=O)c3cccs3)n2)cc1	27.2% (inactive)	
CCCNC(=S)NC1CC2CCCC(C1)N2CC(C)C (stereo not drawn)	4.08% (inactive)	
COC(=O)CNC(=O)c1ccccc1F	1.73% (inactive)	

Structure (SMILES)	activity change, negative = inhibition	Potency
CCOC(=O)C1=C(C)Nc2sc(C(=O)c3ccc(Br)cc3)c(N)c2C1c1ccc(C(=O)OC)cc1 (stereo not drawn)	-18.9% (inactive)	
CCN(CC)C(=O)CSc1nnc(-c2cccc(OC)c2)o1	2.94% (inactive)	
COc1cccc(OC)c1C(=O)Nc1ccc(N2CCCCC2)cc1	3.88% (inactive)	
O=C(NCc1ccco1)C1CCCN(S(=O)(=O)c2ccccc2)C1 (stereo not drawn)	-2.62% (inactive)	
O=S(=O)(c1ccc(Br)cc1)c1nc(-c2ccccc2)oc1NCc1cccnc1	24.4% (inactive)	
C/C=C1\C2C=C(C)CC1(N)c1ccc(=O)[nH]c1C2 (stereo not drawn)	-9.9% [at 0.0915 µM] (inactive)	
O=C(Nc1ccccc1)c1ccccc1NC(=O)C(F)(F)F	0.576% (inactive)	
COc1cnc(SCc2ccc(Cl)c(Cl)c2)nc1Cl	13.5% (inactive)	
COCc1cc(=O)[nH]c2cc(NC(=O)C(F)(F)F)c(C)cc12	-0.389% (inactive)	
COc1cc(C(=O)N2CCOCC2)cc(OC)c1OC	5.48% [at 0.0915 µM] (inactive)	
O=C(CSCc1ccc(Cl)cc1)N1CCCCC1	1.73% (inactive)	
CCN1C(=O)/C(=C2/Sc3ccccc3N2CCCS(=O)(=O)O)SC1=S		15.8 µM (active)
O=c1cc(-c2ccc(O)c(O)c2)oc2cccc(O)c12		12.6 µM (active)
S=C(NCc1ccc(Cl)cc1)NC12CC3CC(CC(C3)C1)C2		15.8 µM (active)
COC(=O)c1ccccc1NC(=O)CN(Cc1ccc(Cl)cc1)S(C)(=O)=O	7.94% (inactive)	
CC1CCN(c2ccc(S(=O)(=O)Nc3cc(C(=O)O)cc(C(=O)O)c3)cc2[N+](=O)[O-])CC1	2.65% (inactive)	
OCCN(Cc1ccccc1)Cc1ccc(Cl)cc1	-6.06% (inactive)	
COc1ccc(N(CC(=O)NC2CCCCC2)S(=O)(=O)c2c(C)[nH]c(=O)[nH]c2=O)cc1	-0.497% (inactive)	
Cc1ccc2nc(CC(=O)c3ccc4ccccc4c3)c(=O)[nH]c2c1	-6.79% [at 11.4 µM] (inactive)	
CCC(=O)Nc1ccc(C(=O)Nc2cccc(OC)c2)cc1	2.43% (inactive)	
Clc1ccc(-n2nnnc2CN2CCCCC2)cc1Cl	0.993% [at 11.4 µM] (inactive)	
O=C(NCc1ccco1)c1ccc(Cn2c(=O)c3sccc3n(Cc3ccc(F)cc3)c2=O)cc1	-11.1% (inactive)	
Cc1cc2oc(=O)cc(-c3ccccc3)c2c(C)c1-c1ccc(OC(F)(F)F)cc1	-5.36% [at 0.0915 µM] (inactive)	

Structure (SMILES)	activity change, negative = inhibition	Potency
c1cnc(Nc2nc(-c3ccc4ccccc4c3)cs2)nc1	-9.83% (inactive)	
CCCCNCc1ccc(SC)cc1	21.2% (inactive)	
COc1cccc(N=c2oc3c(C)ncc(CO)c3cc2C(N)=O)c1	-13.3% (inactive)	
COc1ccc(Nc2ncnc3ccc(OC)cc23)cc1	12% [at 0.0915 µM] (inactive)	
Cc1ccc(CNC(=O)CCNC(=O)Cn2ccc3ccccc3c2=O)cc1	10.9% (inactive)	
CCCCN1C(=O)/C(=C2/C=CC=CN2C)SC1=S	-27% (inactive)	
O=C(O)c1cc2ccccc2c(=O)s1	1.13% (inactive)	
CCOCCCNC(=O)C(NC(=O)c1ccc(=O)[nH]c1)c1ccc(C)cc1 (stereo not drawn)	3.28% (inactive)	
O=C1OCCN1C(=O)[C@H]1[C@H](c2ccc(F)cc2)C(c2ccccc2)=NN1c1ccc(Br)cc1	-15.7% [at 0.0915 µM] (inactive)	
COc1ccccc1N=C(C)C1=C(O)COC1=O	1.25% (inactive)	
C(=N/N1CCN(c2ccccc2)CC1)/c1cccs1	-1.53% (inactive)	
CCn1c(O)c2ccc(C(=O)N=NC(=O)c3cccnc3)cc2c1O	1.39% (inactive)	
CCOC(=O)C1=C(C)c2ccccc2OC1(C)C(=O)OCC (stereo not drawn)	0.734% [at 0.0915 µM] (inactive)	
COc1ccc(OC(C)C(=O)Nc2cccnc2)cc1 (stereo not drawn)	4.53% (inactive)	
O=C(OC1CCCCC1=O)c1cccc(S(=O)(=O)NCc2ccccc2)c1 (stereo not drawn)	-5.34% (inactive)	
Cc1ccc(-c2csc(NC(=O)Cc3cccs3)n2)cc1C	-5.8% (inactive)	
O=C1CSC2=NCN(c3ccccc3)CN12	1.46% (inactive)	
COc1ccc(-c2c(C)cc3oc(=O)cc(-c4ccccc4)c3c2C)cc1C=O	-27.8% [at 0.0915 µM] (inactive)	
O=c1[nH]c2ccccc2n2c(-c3ccccc3)nnc12		10 µM (active)
CCc1ccc(C(=O)CSc2nnc(C)c(=O)[nH]2)cc1	2.83% (inactive)	
CCn1c(-c2ccoc2C)n[nH]c1=S	13% (inactive)	
CCN1C(=O)/C(=C\N2CCN(c3ccccc3)CC2)SC1=S	-25.9% (inactive)	
